According to PubChem BioAssay (NCI):
The panel holds about 83,000 compounds, 20% with a hit somewhere; the sample as a whole holds those more often.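 Method: cells in 96-well plates; compound added at one concentration; 48 h incubation; percent growth measured; values under 10 scored active.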 Active and inactive are the calls of the source.

What was measured:
Experiment in all cases: NCI-60 one-dose screen, 48 h (100 = growth as untreated, 0 = no growth, -100 = all killed)
Conditions in all cases: 10 µM unless noted
[1] = tested on: DU-145 prostate
[2] = tested on: K-562 leukemia
[3] = tested on: MALME-3M melanoma
[4] = tested on: MDA-MB-231 breast
[5] = tested on: RXF 393 renal
[6] = tested on: SF-268 CNS
[7] = tested on: SF-295 CNS
[8] = tested on: SF-539 CNS
[9] = tested on: UACC-257 melanoma
[10] = tested on: M14 melanoma

Measured: growth

Nc1nc2c(c3cnccc13)C(c1ccc(Cl)c(Cl)c1)Cc1cnccc1-2 (stereo unspecified)
active: [1] -5.69% | [2] 4.04% | [3] -67% | [4] -35% | [5] -74.2% | [6] -10.9% | [7] -29.9% | [8] -45.1% | [9] -12.8% | [10] -44.2%

CC1=C(C)C(=O)C(C(C)C2=C(C)C(=O)C(C)=C(C)C2=O)=C(C)C1=O
inactive: [1] 92.7% | [2] 37.5% | [3] 119% | [4] 94.2% | [5] 11.3% | [6] 101% | [7] 128% | [8] 81.2% | [9] 92.7% | [10] 108%

O=c1[nH]c2cc(O)ccc2n2cc3c(F)cccc3c12
inactive: [1] 33.9% | [2] 24.3% | [3] 40.3% | [4] 52.4% | [6] 19.4% | [7] 15.4% | [8] 16.6% | [9] 51.2% | [10] 25.2%
active: [5] 4.74%

CCS(=O)(=O)N[C@@H]1O[C@H](COC(C)=O)C(OC(C)=O)[C@H](OC(C)=O)C1OC(C)=O (stereo partly specified)
inactive: [1] 105% | [2] 99.4% | [3] 115% | [4] 110% | [5] 88.1% | [6] 94.4% | [7] 111% | [8] 95.1% | [10] 109%

Cc1ccc(S(=O)(=O)Nc2cccc(Cn3c(=O)[nH]c4ccc(Oc5ncccn5)cc4c3=O)c2)cc1
inactive: [1] 95.6% | [2] 26.6% | [3] 59.8% | [4] 77.4% | [5] 80.5% | [6] 82.3% | [7] 74.4% | [8] 71.7% | [9] 73.3% | [10] 59.1%

COc1cc2c(c3c1c(=O)c1cccc(F)c1n3C)C=CC(C)(C)O2
inactive: [1] 92.9% | [2] 74.6% | [3] 75.9% | [4] 58.4% | [5] 88.8% | [6] 102% | [7] 91.8% | [8] 89% | [10] 101%

O=C(O)CS(=O)c1ccc(Cl)cc1 (stereo unspecified)
inactive: [1] 109% | [2] 81.8% | [3] 99.8% | [4] 118% | [5] 103% | [6] 109% | [7] 94.9% | [8] 106% | [9] 99.3% | [10] 102%

O=C(NCCO)C(F)(F)F
inactive: [1] 109% | [2] 105% | [3] 95.6% | [4] 107% | [5] 108% | [6] 102% | [7] 95.5% | [8] 93.5% | [9] 99.3% | [10] 101%

N#CCCCCCCCCCCC#N
inactive: [1] 106% | [2] 103% | [3] 139% | [4] 105% | [5] 113% | [6] 109% | [7] 92% | [8] 108% | [9] 87.7% | [10] 103%

COC(=O)c1cc(=O)nc(N/N=C/c2ccccc2O)s1
inactive: [1] 111% | [2] 78.8% | [3] 82.5% | [4] 83.8% | [5] 99.7% | [6] 88.1% | [7] 81.4% | [8] 106% | [10] 95.2%

CC(=O)O.[In]
inactive: [1] 113% | [2] 96.7% | [3] 109% | [4] 116% | [5] 106% | [6] 103% | [8] 110% | [9] 94.3% | [10] 105%

CSc1nc(N)n2nccc2n1
inactive: [1] 117% | [2] 96.6% | [3] 95.3% | [4] 100% | [5] 112% | [6] 118% | [7] 95.7% | [10] 101%

NC(CSC(c1ccccc1)(c1ccccc1)c1ccccc1)C(=O)NCC(=O)O (stereo unspecified)
inactive: [1] 111% | [2] 54.2% | [3] 52.9% | [4] 61.2% | [5] 22.6% | [6] 67.3% | [8] 21.3% | [9] 54.9% | [10] 44.6%

CC(=O)Oc1cc2ccccc2cc1C(C)C
inactive: [1] 126% | [2] 117% | [3] 111% | [4] 117% | [5] 102% | [6] 111% | [7] 96.8% | [8] 95% | [10] 106%

CCN(CC)CCOC(=O)c1cccnc1
inactive: [1] 109% | [2] 92.7% | [3] 91.3% | [4] 105% | [5] 103% | [6] 102% | [7] 101% | [8] 102% | [10] 102%

CN1NC(c2ccccc2)NN(C)C1=O
inactive: [1] 122% | [2] 89.3% | [3] 84.8% | [4] 108% | [5] 107% | [6] 102% | [7] 83.5% | [8] 106% | [10] 108%

CCN(CC)C(=O)C1(C)CCCC2(C)c3cc(OC(C)=O)ccc3CCC12 (stereo unspecified)
inactive: [1] 99.9% | [2] 58.6% | [3] 86.4% | [4] 103% | [5] 92% | [6] 86.5% | [7] 85.1% | [8] 89.2% | [10] 112%

CC(=O)Nc1ccc(S(=O)(=O)Cl)cc1
inactive: [1] 107% | [2] 98.1% | [3] 111% | [4] 118% | [5] 96.2% | [6] 109% | [8] 100% | [9] 131% | [10] 118%

CCC(C)(CC)c1ccc(O)c(C)c1
inactive: [1] 114% | [2] 114% | [3] 99.8% | [4] 106% | [5] 108% | [6] 109% | [7] 105% | [8] 100% | [10] 99.7%

CN(CCC#N)c1ccc(/C=C(\C#N)c2cccc(C(F)(F)F)c2)cc1
inactive: [1] 82.5% | [2] 21% | [3] 58.2% | [4] 58.8% | [5] 71.7% | [6] 81.7% | [7] 95.8% | [8] 68% | [10] 55.9%

Cc1ccc(C(=O)C(Br)C(Br)c2ccccc2)cc1 (stereo unspecified)
inactive: [1] 85.9% | [2] 50.9% | [3] 88.3% | [4] 99.9% | [5] 79.3% | [6] 95.7% | [7] 97.9% | [8] 100% | [10] 101%

COC(=O)[C@H](Cc1cn(C)cn1)NC(=O)[C@H](Cc1c[nH]c2ccccc12)NC(=O)Nc1cc(C(F)(F)F)cc(C(F)(F)F)c1
active: [1] -88.1% [100 µM] | [2] -59.3% [100 µM] | [3] -70.2% [100 µM] | [4] -92.4% [100 µM] | [5] -81.2% [100 µM] | [6] -79.9% [100 µM] | [8] -69.1% [100 µM] | [9] -67.6% [100 µM] | [10] -83.8% [100 µM]

CCCCCCCCCCCCCCCCCC(=O)Nc1ccc(O)cc1
inactive: [1] 103% | [2] 96.6% | [3] 94.1% | [4] 86.3% | [5] 99.6% | [6] 84.2% | [7] 106% | [10] 103%
active: [8] -16%

COc1ccc(/C=C/C(=O)/C=C/c2cc3ccccc3[nH]c2=O)cc1
inactive: [1] 81.2% | [3] 32.6% | [4] 64.5% | [5] 30.6% | [6] 47.8% | [7] 104% | [9] 74.8% | [10] 72.9%
active: [2] 4.13%

COC(=O)C(C(=O)OC)C(Br)C(Br)C(Br)c1ccccc1 (stereo unspecified)
inactive: [1] 89.5% | [2] 24.8% | [3] 101% | [4] 117% | [5] 57.5% | [6] 99.2% | [8] 98% | [9] 82.7% | [10] 104%

CCCCCCC(C(=O)OCC)(C(=O)OCC)C1CCCCCC1
inactive: [1] 120% | [2] 100% | [3] 108% | [4] 101% | [5] 104% | [6] 121% | [7] 105% | [8] 92.8% | [10] 106%

CC(=O)CC(=O)OC/C=C(/C)CCC=C(C)C
inactive: [1] 111% | [2] 108% | [3] 121% | [4] 109% | [5] 98% | [6] 106% | [8] 97% | [9] 106% | [10] 101%

CCCCCCCCC(=O)Nc1ccc(O)cc1
inactive: [1] 103% | [2] 91.2% | [3] 87.7% | [4] 92.1% | [5] 101% | [6] 92% | [7] 101% | [8] 88.9% | [10] 107%

COc1cc(C(=O)Nc2ccc(N(C)C)cc2)cc(OC)c1OC
inactive: [1] 107% | [2] 42.8% | [3] 80.6% | [4] 96.4% | [5] 95.7% | [6] 99.1% | [7] 91.7% | [8] 96.1% | [10] 89.8%

CNc1nc2ncn(C)c2c(=O)[nH]1
inactive: [1] 106% | [2] 65.5% | [3] 98.8% | [4] 90.9% | [5] 106% | [6] 95.5% | [7] 101% | [8] 96.2% | [10] 112%
